Values joined by “and” are separate entries in the source; they are usually repeats but may differ in a detail not shown here. Equal values may be shown once. Among all 360,000 compounds or so, about 4,200 (1.2%) were called active.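 The calls were made as follows: active = mean replicate inhibition at least 60% with every replicate also reaching 60%; inconclusive = only one of the two criteria is met; inactive = mean below 60% and not all replicates reaching 60%.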 For the sample, actives were picked, then their nearest neighbours and some compounds at random.
assay: PAX8 transcriptional activity inhibition in RMG-I – RMG-I cells, luciferase, single concentration, primary screen (AID 652154); settings: RMG-I TPO-luciferase reporter, SteadyGlo, 24 h; at 12.6 µM; stronger effect = higher value;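 also: luciferase light reporting Pax8 driven TPO promoter activity; plate controls were median of neutral control wells for no effect and mitoxantrone controls for full effect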

Structure (SMILES) | inhibition
CCN(CC)C(=O)C1=C(C)N(Cc2ccc(OC)cc2)C(=O)C(CC(=O)NCCCCc2ccccc2)C1 (stereo unspecified) | 8.41% (inactive)
Cc1cccc2sc(N(CCCN(C)C)C(=O)CCS(=O)(=O)c3ccccc3)nc12 | 95.4% (active)
Cc1cc(-c2n[nH]c(=S)n2/N=C/C(Br)=C/c2ccccc2)n[nH]1 | 94% (active)
C/C(=N\NC(=O)c1cccc(N2CCCC2=O)c1)c1ccc(N)cc1 | -0.282% (inactive)
CSc1nc(-c2ccccc2)nc(C(Cl)Cl)n1 | 99.3% (active)
O=C(N/N=C\c1cccc(Br)c1)c1ccccc1-n1cccc1 | 24.9% (inactive)
CC(C)NC(=O)N(C)C[C@@H]1OCCCC[C@@H](C)Oc2ccc(NC(=O)Cc3ccccc3)cc2C(=O)N([C@H](C)CO)C[C@H]1C | 20.4% (inactive)
CC(C)c1cc(N=O)cc(C(C)C)c1O | 1.72% (inactive)
COc1ccc(/C=C2/CCCc3ccccc3C2=O)cc1 | -38.8% (inactive)
Cc1ccc(-c2cc(C(=O)N/N=C/C=C/c3ccccc3)n[nH]2)o1 | 47.7% (inactive)
OC[C@@H]1[C@H](c2ccc(C#CC3CC3)cc2)[C@@H]2CN(CCC(F)(F)F)CCCCN12 | -6.92% (inactive)
COc1ccc(C#Cc2ccc([C@@H]3[C@H](CO)N4C(=O)CN(C(C)=O)C[C@@H]34)cc2)cc1 | -10.2% (inactive)
O=C(c1ccccc1)N1CCN(c2cc(-c3ccccc3)nc3cc(-c4cccc(Cl)c4)nn23)CC1 | 40.2% (inactive)
Cc1ccc(C)c(S(=O)(=O)N2CCN(c3ncnc4sccc34)CC2)c1 | 73.6% (active)
C[C@@H]1CN([C@H](C)CO)S(=O)(=O)c2ccc(C#CC3CCCC3)cc2O[C@@H]1CN(C)Cc1cccnc1 | 31.1% (inactive)
C[C@@H]1CN([C@H](C)CO)C(=O)c2cc(C#CCN(C)C)cnc2O[C@H]1CN(C)C(=O)Cc1ccncc1 | -16.9% (inactive)
O=C(Cc1ccccn1)N1[C@@H]2CNc3ccccc3[C@@H]2[C@@H]1CO | -15.2% (inactive)
CCCNC(=O)N1C[C@H]2[C@@H](c3ccccc31)[C@@H](CO)N2C(=O)NCCC | -23.2% (inactive)
Cc1ccc2nc(-c3ccc(Br)cc3)cn2c1 | 92.9% (active)
O=C(C[C@H]1CC[C@@H]2[C@H](COC[C@H](O)CN2S(=O)(=O)c2ccc(Cl)cc2)O1)N[C@@H]1CCN(Cc2ccccc2)C1 | 32.3% (inactive)
CC(C)(C)OC(=O)NCCCCCNC(=O)c1nc[nH]c1C(=O)NCc1ccccc1 | 8.72% (inactive)
Cc1noc(/C=C/c2ccco2)c1S(=O)(=O)N1CCC(C(=O)Nc2ccc(Cl)cn2)CC1 | 74.4% (active)
O=C(CCl)Nc1cccc(CP(=O)(c2ccccc2)c2ccccc2)c1 | 18.2% (inactive)

Structure (SMILES) | inhibition
O=C(NCc1ccncc1)c1ccc(NS(=O)(=O)c2cccc([N+](=O)[O-])c2)cc1 | -1.39% (inactive)
CN(C)CC(=O)Nc1ccc2c(c1)[C@H]1C[C@@H](CC(=O)NCc3ccccn3)O[C@@H](CO)[C@H]1O2 | -17.3% (inactive)
C[C@@H]1CN([C@@H](C)CO)C(=O)c2cc(NS(=O)(=O)c3ccccc3)ccc2O[C@@H](C)CCCCO[C@@H]1CN(C)S(=O)(=O)c1cccs1 | 17.1% (inactive)
C[C@@H]1CN([C@H](C)CO)S(=O)(=O)c2ccc(C3=CCCC3)cc2O[C@H]1CN(C)C(=O)Nc1ccc2c(c1)OCO2 | 8.58% (inactive)
COc1ccccc1S(=O)(=O)N[C@@H]1CC[C@H](CC(=O)N2CCOCC2)O[C@@H]1CO | 3.09% (inactive)
C[C@H]1CCCCO[C@@H](CN(C)Cc2ccncc2)[C@@H](C)CN([C@@H](C)CO)C(=O)c2cc(NC(=O)Nc3ccc(F)cc3)ccc2O1 | -6.76% (inactive)
O=C(C[C@@H]1CC[C@H]2[C@@H](COC[C@@H](O)CN2C(=O)c2ccc3c(c2)OCO3)O1)NC1CCCC1 | -8.12% (inactive)
O=C(CCc1ccc(O)cc1)NN=Cc1cc(Br)ccc1O | 5.02% (inactive)
CC(C)NC(=O)Nc1ccc2c(c1)C(=O)N([C@@H](C)CO)C[C@@H](C)[C@@H](CN(C)C(=O)Nc1ccc(C(F)(F)F)cc1)OCCCC[C@H](C)O2 | -21.5% (inactive)
CC(C)NC(=O)Nc1ccc2c(c1)C(=O)N([C@H](C)CO)C[C@H](C)[C@@H](CN(C)Cc1ccc(C(F)(F)F)cc1)OCCCC[C@@H](C)O2 | -13.6% (inactive) and 26.1% (inactive)
O=C(Cc1c[nH]c2ccccc12)N/N=C/c1cccc(F)c1 | 73.6% (active)
O=C(N[C@H]1CC[C@H](CCNS(=O)(=O)c2ccc(F)cc2)O[C@H]1CO)C1CCC1 | 5.47% (inactive)
CC(OC(=O)/C=C/c1ccccc1)C(=O)NC1CCCCC1C (stereo unspecified) | -9.75% (inactive)
C=C(C)Cn1c(N2CCCC2)nc2c1c(=O)[nH]c(=O)n2C | -3.4% (inactive)
Nc1nc2c(ncn2[C@@H]2O[C@H](C(=O)N[C@H](Cc3ccccc3)C(=O)NCC3CCCCC3)[C@@H](O)[C@H]2O)c(=O)[nH]1 | -4.88% (inactive)
COc1ccc(S(=O)(=O)N(C)C[C@H]2OCCCC[C@@H](C)Oc3ccc(NC(=O)NC(C)C)cc3C(=O)N([C@H](C)CO)C[C@H]2C)cc1 | 17% (inactive)
O=C(C[C@@H]1CC[C@@H]2[C@H](COC[C@@H](O)CN2Cc2ccc(F)cc2)O1)NCc1ccncn1 | -11.3% (inactive)
C[C@H]1CN([C@@H](C)CO)C(=O)Cc2cc(NC(=O)Nc3cccc4ccccc34)ccc2O[C@@H]1CN(C)C | -5.56% (inactive)
CC1=C(C(=O)OC2CCCCC2)C(c2cccnc2)n2ncnc2N1 (stereo unspecified) | 143% (active)
CN1CCN(CCCNC(=O)c2ccc(/C=C3\Oc4ccccc4N(Cc4ccc(Cl)cc4)C3=O)cc2)CC1 | 100% (active)
COc1ccc(S(=O)(=O)Nc2ccc3c(c2)C(=O)N([C@@H](C)CO)C[C@H](C)[C@@H](CN(C)S(=O)(=O)c2ccc(F)cc2)OCCCC[C@H](C)O3)cc1 | 68.7% (active)
CCCCCCCCN1C(=O)[C@@H](CC(=O)NCc2ccccc2)C[C@@]2(C(=O)OC)C1=C[C@H](C(C)(C)C)O[C@@H]2C | 19.6% (inactive)

— PubChem BioAssay AID652154 (Broad Institute, 2013)
